Results filed as inconclusive are left out. Active and inactive are the calls of the source. Rule for the calls: active = hit-call score of the fitted dose curve at least 0.9, where 1 is the maximum; inconclusive = response in the unintended direction; inactive = score below 0.9.

Assay [1] addresses human Dopamine Receptor D2 (DRD2), DRD2 (gene 1813) (UniProt P14416). Briefly: NVS_GPCR_hDRD2s: NovaScreen (NVS) G Protein-Coupled Receptor Assay for human Dopamine Receptor D2 (DRD2) (AID 2283266). The method, boiled down:
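Radioligand displacement used human DRD2 membranes extracted from CHO cells and was read by filter-based scintillation counting after 1.5 hours. Primary screening was in duplicate at 25 uM. Loss of signal versus DMSO was fitted, with concentration series in follow-up.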

Assay [2] deals with human Histamine 1 Receptor (H1), HRH1 (gene 3269) (UniProt P35367). The experiment in a line: NVS_GPCR_hH1: NovaScreen (NVS) G Protein-Coupled Receptor Assay for human Histamine 1 Receptor (H1) (AID 2283268). In outline: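 Cell-free radioligand displacement at human H1 receptor, 1 h, filter scintillation counting; primary screen 25 uM in duplicate, hits in concentration series; loss of binding fitted vs DMSO.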

Assay [3] has as its system guinea pig Muscarinic, Peripheral (Mperiperal) Receptor, Non-selective Binding, gene 100379235. Briefly: NVS_GPCR_gMPeripheral_NonSelective: NovaScreen (NVS) G Protein-Coupled Receptor Assay for guinea pig Muscarinic, Peripheral (Mperiperal) Receptor, Non-selective Binding (AID 2283250). In outline: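 Guinea pig bladder membranes, radioligand binding read 1 h after dosing by filter scintillation counting; loss of signal vs DMSO. Primary duplicate screen at 25 uM, then concentration-response up to 50 uM.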

Assay [4] deals with human Serotonin, 5-Hydroxytryptamine Receptor 5A (5HT5A), HTR5A (gene 3361) (UniProt P47898). Briefly: NVS_GPCR_h5HT5A: NovaScreen (NVS) G Protein-Coupled Receptor Assay for human Serotonin, 5-Hydroxytryptamine Receptor 5A (5HT5A) (AID 2283251). In outline: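 Cell-free radioligand displacement binding on HEK293-derived membrane protein, 1 h incubation, filter-based scintillation counting. Primary screen in duplicate at 25 uM, actives followed in concentration series; loss of signal fitted versus DMSO.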

Assay [5] addresses guinea pig Opioid, Kappa 1 Receptor (OpiateK), OPRK1 (gene 100135587) (UniProt P41144). Briefly: NVS_GPCR_gOpiateK: NovaScreen (NVS) G Protein-Coupled Receptor Assay for guinea pig Opioid, Kappa 1 Receptor (OpiateK) (AID 2283252).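 Note: active means reduced radioligand binding relative to DMSO.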 The method, boiled down: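 Signal is scintillation counts of filter-trapped radioligand bound to guinea pig cerebellar membrane receptor, measured 2 hours post-dosing. Activity is loss of binding versus DMSO, first at 25 uM in duplicate, then as concentration series for actives.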

For assay [6], the target named is human Serotonin, 5-Hydroxytryptamine Receptor 6 (5HT6), HTR6 (gene 3362) (UniProt P50406). The experiment in a line: NVS_GPCR_h5HT6: NovaScreen (NVS) G Protein-Coupled Receptor Assay for human Serotonin, 5-Hydroxytryptamine Receptor 6 (5HT6) (AID 2283253). The method, boiled down:
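Radioligand binding to 5HT6 in HEK293-derived membranes, cell-free, 1 h after dosing; bound ligand measured by filter-based scintillation counting. Primary screen in duplicate at 25 uM; actives retested in concentration series.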

Assay [7] addresses human Adrenergic, Alpha 2A Receptor (Adra2A), ADRA2A (gene 150) (UniProt P08913). The experiment in a line: NVS_GPCR_hAdra2A: NovaScreen (NVS) G Protein-Coupled Receptor Assay for human Adrenergic, Alpha 2A Receptor (Adra2A) (AID 2283257). The method, boiled down:
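Radioligand filter-binding was run on HT29-derived membranes, cell-free, read by scintillation counting 1 h after dosing. Primary screening was in duplicate at 25 uM, with concentration series in follow-up. Loss of signal versus DMSO indicates displacement.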

Assay [8] addresses human Adrenergic, Alpha 2c Receptor (Adra2C), ADRA2C (gene 152) (UniProt P18825). The experiment in a line: NVS_GPCR_hAdra2C: NovaScreen (NVS) G Protein-Coupled Receptor Assay for human Adrenergic, Alpha 2c Receptor (Adra2C) (AID 2283259). The method, boiled down:
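Radioligand binding on Sf9-expressed receptor membranes, 1 h after chemical dosing, filter-based scintillation read-out. Loss of binding fitted positively versus DMSO; primary duplicate screen at 25 uM, actives retested in concentration series.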

Assay [9] has as its target human Adrenergic, Beta 3 Receptor (Adrb3), ADRB3 (gene 155) (UniProt P13945). The experiment in a line: NVS_GPCR_hAdrb3: NovaScreen (NVS) G Protein-Coupled Receptor Assay for human Adrenergic, Beta 3 Receptor (Adrb3) (AID 2283262). The method, boiled down:
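Membranes from SK-N-MC cells pretreated with isoproterenol and 8-bromo-cAMP were used in a radioligand competitive displacement binding assay. Binding was read by filter-based scintillation counting 1 hour after dosing. Primary screening was in duplicate at 25 uM, with concentration series in follow-up.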

Assay [10] has as its target human Adrenergic, Beta 1 Receptor (Adrb1), ADRB1 (gene 153) (UniProt P08588). Briefly: NVS_GPCR_hAdrb1: NovaScreen (NVS) G Protein-Coupled Receptor Assay for human Adrenergic, Beta 1 Receptor (Adrb1) (AID 2283258). In outline:
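Cell-free radioligand displacement on receptor from human neuroepithelioma cells; 2 h after dosing, filter-based scintillation counting. Primary screen in duplicate at 25 uM, actives retested in concentration series; loss of signal vs DMSO baseline.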

Assay [11] concerns the target human Serotonin, 5-Hydroxytryptamine Receptor 2A (5HT2A), HTR2A (gene 3356) (UniProt P28223). The experiment in a line: NVS_GPCR_h5HT2A: NovaScreen (NVS) G Protein-Coupled Receptor Assay for human Serotonin, 5-Hydroxytryptamine Receptor 2A (5HT2A) (AID 2283249). The method, boiled down: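 Human cortex membranes, cell-free radioligand binding; filter-based scintillation read 1.5 h after dosing. Duplicate screen at 25 uM first; displacement of specific binding (loss of signal) versus DMSO.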

Assay [12] deals with Type-1 angiotensin II receptor (Homo sapiens) (UniProt P30556). Briefly: NVS_GPCR_hAT1: NovaScreen (NVS) G Protein-Coupled Receptor Assay for human Angiotensin II receptor type 1 (AT1) (AID 2283263). In outline:
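Membranes from KAN-TS cells; radioligand competitive displacement, 3 h, filtration and scintillation counting. Single-point duplicate screen at 25 uM, then concentration-response up to 50 uM for hits; loss of signal fitted versus DMSO.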

The target in assay [13] is human Endothelin Receptor Type A (ETA), EDNRA (gene 1909) (UniProt P25101). The experiment in a line: NVS_GPCR_hETA: NovaScreen (NVS) G Protein-Coupled Receptor Assay for human Endothelin Receptor Type A (ETA) (AID 2283265). In outline: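 Cell-free radioligand displacement using SH-SY5Y-derived protein, 3 h incubation, filter-based scintillation counting. Primary screen in duplicate at 25 uM; actives then run in concentration-response up to 50 uM; loss of binding fitted versus DMSO.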

The target of assay [14] is human Serotonin, 5-Hydroxytryptamine Receptor 7 (5HT7), HTR7 (gene 3363) (UniProt P34969). The experiment in a line: NVS_GPCR_h5HT7: NovaScreen (NVS) G Protein-Coupled Receptor Assay for human Serotonin, 5-Hydroxytryptamine Receptor 7 (5HT7) (AID 2283255).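 Note: hits reduce specific radioligand binding relative to DMSO.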 In outline: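 Radioligand displacement on membranes from CHO cells expressing human 5HT7, 1 h incubation, filter-based scintillation counting. Primary screen used a single 25 uM concentration in duplicate; actives were followed up in concentration series.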

Assay [15] addresses human Dopamine Receptor D4.4 (DRD4.4), DRD4 (gene 1815) (UniProt P21917). Briefly: NVS_GPCR_hDRD4.4: NovaScreen (NVS) G Protein-Coupled Receptor Assay for human Dopamine Receptor D4.4 (DRD4.4) (AID 2283264). In outline: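 Radioligand displacement on human DRD4.4 from CHO-derived membranes, 1 hour incubation, bound counts read by filtration and scintillation. Primary screen in duplicate at 25 uM; actives followed up in concentration series.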

The target of assay [16] is guinea pig Leukotriene D4 Receptor (LTD4), CYSLTR1 (gene 100135514) (UniProt Q2NNR5). Briefly: NVS_GPCR_gLTD4: NovaScreen (NVS) G Protein-Coupled Receptor Assay for guinea pig Leukotriene D4 Receptor (LTD4) (AID 2283248). The method, boiled down:
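Radioligand displacement on guinea pig lung membranes, 1 h incubation, filtration and scintillation counting; DMSO as negative control. Duplicate 25 uM primary screen, then singleton concentration-response up to 50 uM.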

Assay [17] deals with Beta-2 adrenergic receptor (Homo sapiens) (UniProt P07550). Briefly: NVS_GPCR_hAdrb2: NovaScreen (NVS) G Protein-Coupled Receptor Assay for human Adrenergic, Beta 2 Receptor (Adrb2) (AID 2283261). In outline:
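Filter-based radioligand binding using receptor prepared from CHO cells, 1 h incubation, scintillation counting. Primary screen in duplicate at 25 uM, actives retested in concentration series; loss of binding relative to DMSO.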

Sequence of human Dopamine Receptor D2 (DRD2), DRD2 (gene 1813) (P14416 whole entry, looked up): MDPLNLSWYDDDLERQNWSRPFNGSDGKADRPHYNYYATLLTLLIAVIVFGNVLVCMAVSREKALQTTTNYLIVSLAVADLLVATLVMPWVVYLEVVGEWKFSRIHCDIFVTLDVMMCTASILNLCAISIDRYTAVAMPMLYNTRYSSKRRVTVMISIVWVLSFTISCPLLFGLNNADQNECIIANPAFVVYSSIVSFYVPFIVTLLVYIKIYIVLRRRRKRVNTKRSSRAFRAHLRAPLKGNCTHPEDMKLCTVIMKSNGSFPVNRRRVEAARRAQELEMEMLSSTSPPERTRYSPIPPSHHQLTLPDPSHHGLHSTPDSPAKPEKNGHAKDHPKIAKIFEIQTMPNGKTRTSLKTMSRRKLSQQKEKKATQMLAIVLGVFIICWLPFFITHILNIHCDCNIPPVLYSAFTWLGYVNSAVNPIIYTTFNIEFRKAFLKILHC
Sequence of guinea pig Opioid, Kappa 1 Receptor (OpiateK), OPRK1 (gene 100135587) (P41144 whole entry, looked up): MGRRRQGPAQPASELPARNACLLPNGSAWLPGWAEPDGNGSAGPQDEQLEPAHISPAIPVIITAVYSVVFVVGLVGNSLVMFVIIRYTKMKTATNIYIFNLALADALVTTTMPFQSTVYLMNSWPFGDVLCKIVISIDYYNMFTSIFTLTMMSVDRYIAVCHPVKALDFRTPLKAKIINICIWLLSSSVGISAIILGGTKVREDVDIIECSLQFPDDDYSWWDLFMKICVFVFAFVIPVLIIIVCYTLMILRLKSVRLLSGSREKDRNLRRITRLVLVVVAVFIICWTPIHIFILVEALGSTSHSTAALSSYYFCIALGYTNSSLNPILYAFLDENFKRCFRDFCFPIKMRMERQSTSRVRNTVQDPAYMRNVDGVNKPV
Sequence of human Serotonin, 5-Hydroxytryptamine Receptor 5A (5HT5A), HTR5A (gene 3361) (P47898 whole entry, looked up): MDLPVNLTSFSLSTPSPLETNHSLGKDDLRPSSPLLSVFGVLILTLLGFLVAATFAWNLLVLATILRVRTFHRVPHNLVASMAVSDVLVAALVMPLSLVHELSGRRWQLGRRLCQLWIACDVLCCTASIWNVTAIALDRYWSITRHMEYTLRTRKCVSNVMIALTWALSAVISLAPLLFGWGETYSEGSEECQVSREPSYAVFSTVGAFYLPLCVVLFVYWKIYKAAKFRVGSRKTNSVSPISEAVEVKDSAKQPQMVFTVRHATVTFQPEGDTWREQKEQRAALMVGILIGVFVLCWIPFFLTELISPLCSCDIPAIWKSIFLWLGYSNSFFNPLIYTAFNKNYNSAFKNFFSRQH
Sequence of human Adrenergic, Alpha 2c Receptor (Adra2C), ADRA2C (gene 152) (P18825 whole entry, looked up): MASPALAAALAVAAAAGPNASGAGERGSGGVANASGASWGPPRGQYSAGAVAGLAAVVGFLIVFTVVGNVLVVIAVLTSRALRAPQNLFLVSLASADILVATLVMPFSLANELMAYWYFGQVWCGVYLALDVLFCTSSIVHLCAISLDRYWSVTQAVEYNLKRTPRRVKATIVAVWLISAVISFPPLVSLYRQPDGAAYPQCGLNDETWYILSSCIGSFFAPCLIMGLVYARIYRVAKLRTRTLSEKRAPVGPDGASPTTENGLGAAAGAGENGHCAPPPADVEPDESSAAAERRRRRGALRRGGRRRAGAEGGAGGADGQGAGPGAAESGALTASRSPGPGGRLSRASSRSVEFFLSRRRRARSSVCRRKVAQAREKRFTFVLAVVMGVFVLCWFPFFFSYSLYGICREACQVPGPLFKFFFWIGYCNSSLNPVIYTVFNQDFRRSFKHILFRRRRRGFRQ
Sequence of human Adrenergic, Beta 1 Receptor (Adrb1), ADRB1 (gene 153) (P08588 whole entry, looked up): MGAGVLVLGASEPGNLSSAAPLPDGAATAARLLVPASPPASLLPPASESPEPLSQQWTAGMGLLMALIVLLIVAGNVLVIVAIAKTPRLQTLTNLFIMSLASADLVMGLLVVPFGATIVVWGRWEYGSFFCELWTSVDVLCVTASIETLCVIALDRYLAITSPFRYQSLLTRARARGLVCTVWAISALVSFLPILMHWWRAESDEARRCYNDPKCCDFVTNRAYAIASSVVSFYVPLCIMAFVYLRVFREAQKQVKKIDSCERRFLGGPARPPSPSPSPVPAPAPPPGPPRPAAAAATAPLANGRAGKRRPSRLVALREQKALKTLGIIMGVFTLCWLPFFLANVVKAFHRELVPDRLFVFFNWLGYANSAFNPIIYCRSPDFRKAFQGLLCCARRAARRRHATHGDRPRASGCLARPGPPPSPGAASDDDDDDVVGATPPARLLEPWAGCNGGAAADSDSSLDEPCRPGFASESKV
Sequence of human Dopamine Receptor D4.4 (DRD4.4), DRD4 (gene 1815) (P21917 whole entry, looked up): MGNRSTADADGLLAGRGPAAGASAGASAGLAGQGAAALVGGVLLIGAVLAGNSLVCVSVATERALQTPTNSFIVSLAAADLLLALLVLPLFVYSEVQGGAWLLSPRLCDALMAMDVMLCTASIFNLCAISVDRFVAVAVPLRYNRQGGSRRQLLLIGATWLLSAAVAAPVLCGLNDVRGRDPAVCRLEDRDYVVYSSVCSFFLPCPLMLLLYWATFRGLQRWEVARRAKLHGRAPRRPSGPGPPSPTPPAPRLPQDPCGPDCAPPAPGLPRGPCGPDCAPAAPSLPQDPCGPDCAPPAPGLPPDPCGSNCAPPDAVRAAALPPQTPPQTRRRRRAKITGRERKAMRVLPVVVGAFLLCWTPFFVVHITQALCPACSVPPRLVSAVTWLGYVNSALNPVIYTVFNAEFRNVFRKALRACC
Sequence of human Histamine 1 Receptor (H1), HRH1 (gene 3269) (P35367 whole entry, looked up): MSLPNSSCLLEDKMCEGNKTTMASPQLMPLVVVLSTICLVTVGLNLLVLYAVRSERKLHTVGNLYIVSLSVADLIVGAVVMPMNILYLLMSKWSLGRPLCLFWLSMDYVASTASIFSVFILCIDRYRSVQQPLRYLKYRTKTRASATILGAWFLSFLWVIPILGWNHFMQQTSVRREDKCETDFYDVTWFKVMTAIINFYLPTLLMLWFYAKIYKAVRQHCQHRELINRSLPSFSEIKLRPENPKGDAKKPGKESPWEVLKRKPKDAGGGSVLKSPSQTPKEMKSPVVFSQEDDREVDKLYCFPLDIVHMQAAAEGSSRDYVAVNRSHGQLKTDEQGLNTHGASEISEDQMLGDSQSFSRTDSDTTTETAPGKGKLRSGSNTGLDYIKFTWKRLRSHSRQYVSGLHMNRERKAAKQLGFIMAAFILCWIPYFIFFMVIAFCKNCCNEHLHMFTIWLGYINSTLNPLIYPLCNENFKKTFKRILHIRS
Sequence of Type-1 angiotensin II receptor (Homo sapiens) (P30556 whole entry, looked up): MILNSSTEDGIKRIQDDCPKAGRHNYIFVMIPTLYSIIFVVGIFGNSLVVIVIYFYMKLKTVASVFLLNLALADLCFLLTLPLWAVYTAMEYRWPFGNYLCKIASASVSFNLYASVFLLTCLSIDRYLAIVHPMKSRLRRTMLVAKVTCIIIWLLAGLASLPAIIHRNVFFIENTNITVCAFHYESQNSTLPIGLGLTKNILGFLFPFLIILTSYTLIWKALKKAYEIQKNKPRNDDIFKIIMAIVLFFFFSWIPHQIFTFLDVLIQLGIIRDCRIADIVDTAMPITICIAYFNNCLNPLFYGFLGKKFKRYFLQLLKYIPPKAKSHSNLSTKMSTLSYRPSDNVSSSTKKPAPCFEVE
Sequence of human Serotonin, 5-Hydroxytryptamine Receptor 7 (5HT7), HTR7 (gene 3363) (P34969 whole entry, looked up): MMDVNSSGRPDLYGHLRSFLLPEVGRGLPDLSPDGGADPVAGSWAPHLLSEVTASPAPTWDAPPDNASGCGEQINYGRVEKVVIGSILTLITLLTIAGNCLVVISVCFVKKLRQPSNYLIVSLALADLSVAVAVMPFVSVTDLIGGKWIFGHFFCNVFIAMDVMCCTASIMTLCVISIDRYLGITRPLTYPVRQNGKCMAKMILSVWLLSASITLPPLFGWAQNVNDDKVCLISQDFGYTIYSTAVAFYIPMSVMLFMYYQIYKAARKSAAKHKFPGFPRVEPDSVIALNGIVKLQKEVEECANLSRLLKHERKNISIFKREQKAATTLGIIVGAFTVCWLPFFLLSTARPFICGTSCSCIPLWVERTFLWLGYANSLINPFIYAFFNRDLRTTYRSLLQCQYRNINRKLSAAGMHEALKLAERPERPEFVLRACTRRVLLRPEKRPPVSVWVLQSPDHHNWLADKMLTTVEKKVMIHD
Sequence of human Serotonin, 5-Hydroxytryptamine Receptor 6 (5HT6), HTR6 (gene 3362) (P50406 whole entry, looked up): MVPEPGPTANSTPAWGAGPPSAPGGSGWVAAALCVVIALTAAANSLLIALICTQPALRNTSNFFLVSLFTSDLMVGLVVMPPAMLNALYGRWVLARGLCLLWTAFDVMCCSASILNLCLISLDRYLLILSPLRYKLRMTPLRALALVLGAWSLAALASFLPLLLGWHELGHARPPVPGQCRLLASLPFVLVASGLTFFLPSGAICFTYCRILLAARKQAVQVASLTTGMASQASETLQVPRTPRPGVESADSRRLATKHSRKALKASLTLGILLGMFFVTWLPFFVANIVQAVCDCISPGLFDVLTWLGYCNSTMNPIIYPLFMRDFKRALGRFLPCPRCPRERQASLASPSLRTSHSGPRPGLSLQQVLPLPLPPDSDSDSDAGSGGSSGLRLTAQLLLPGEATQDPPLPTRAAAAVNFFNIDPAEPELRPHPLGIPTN
Sequence of human Adrenergic, Beta 3 Receptor (Adrb3), ADRB3 (gene 155) (P13945 whole entry, looked up): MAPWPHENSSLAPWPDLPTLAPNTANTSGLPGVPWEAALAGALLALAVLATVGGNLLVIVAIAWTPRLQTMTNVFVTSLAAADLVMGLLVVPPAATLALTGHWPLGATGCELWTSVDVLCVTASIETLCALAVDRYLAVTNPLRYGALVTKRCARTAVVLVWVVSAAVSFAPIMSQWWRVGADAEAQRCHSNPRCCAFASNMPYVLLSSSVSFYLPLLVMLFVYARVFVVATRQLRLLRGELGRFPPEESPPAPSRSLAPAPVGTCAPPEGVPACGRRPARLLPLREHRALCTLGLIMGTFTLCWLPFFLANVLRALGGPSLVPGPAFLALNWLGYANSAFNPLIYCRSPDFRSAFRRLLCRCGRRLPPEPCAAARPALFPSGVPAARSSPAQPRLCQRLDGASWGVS

Consider `Cc1cc(SC2=C(O)C[C@@](CCc3ccc(N)cc3)(C(C)C)OC2=O)c(C(C)(C)C)cc1CO`, for which the molecule was classed as inactive in assay [1] and in assay [2].
Regarding `COc1ccc(OC(F)(F)F)cc1CN[C@H]1CCCN[C@H]1c1ccccc1`, the half-maximal activity concentration (AC50) in assay [3] is 25 µM (active); in [5] it was 25 µM (active); in [6], 9.71 µM (active); in assay [7], 13.4 µM (active); in [8], 10.6 µM (active); in assay [9], 20.5 µM (active). The outcome in [4] and in assay [1] was inactive.
`CCCCC(CC)COC(=O)CCCCCCCC(=O)OCC(CC)CCCC` (stereo not given): the call in assay [10] was inactive.
For `Cc1occc(=O)c1O`, in [11], the outcome was inactive.
For the molecule `CC(=O)O[C@]1(C(C)=O)CC[C@H]2[C@@H]3C=C(Cl)C4=CC(=O)[C@@H]5C[C@@H]5[C@]4(C)[C@H]3CC[C@@]21C`, the molecule was called inactive in [4].
For the molecule `O=Cc1ccccc1C=O`, the half-maximal activity concentration (AC50) in assay [5] was 9.81 µM (active); in assay [13], 19.2 µM (active). In [12], the result was inactive.
On to `O=C(O)c1[nH]n(-c2ccc(S(=O)(=O)O)cc2)c(=O)c1N=Nc1ccc(S(=O)(=O)O)cc1`, for which the outcome in assay [4], in assay [14], in assay [8] and in [1] was inactive. Besides, the results for the concentration at half-maximal activity (AC50) in assay [5] and in [15] were 43.3 µM (active) and 16.5 µM (active), respectively.
On to `Cn1cnc2c1c(=O)[nH]c(=O)n2C`, for which the result in [9] was inactive.
For `CCCCCCCCCCCCCCOS(=O)(=O)O`, the AC50 in assay [16] is 9.7 µM (active); in [3], 25 µM (active); in assay [4], 20.3 µM (active); in [6], 39.1 µM (active); in [14] it was 16.5 µM (active); in assay [10], 5.22 µM (active). The AC50 is 2.99 µM (active) in assay [8]; 15.4 µM (active) in assay [17]; 13.3 µM (active) in [15]; 15.1 µM (active) in assay [1]; 28.1 µM (active) in [2]. Besides, the outcome in [12] was inactive.

The record behind these values is PubChem BioAssay (EPA / NIEHS).
